According to the supplement of paper PMC13380429:

Test system: Vero E6 infected with SARS-CoV-2
Experiment: inhibition of SARS-CoV-2 cytopathic effect; higher = more antiviral protection, active = above 15
Conditions: 48 h

Measured: inhibition of SARS-CoV-2 cytopathic effect

O=C(OCC(O)CO)c1ccccc1Nc1ccnc2cc(Cl)ccc12 (stereo not given) [glafenine]
inactive: 1 nM -1.53% | 8.33 nM 0.88% | 100 nM 2.29% | 833.33 nM -3.09% | 10000 nM -2.34%

CC[N+](C)(CC)CCOC(=O)C(O)(c1ccccc1)C1CCCCC1 (stereo not given) [oxyphenonium]
inactive: 1 nM -1.8% | 8.33 nM -1.33% | 100 nM -2.81% | 833.33 nM 0.58% | 10000 nM -1.5%

CCOCOC[C@H](C[C@H](C)C(=O)NO)NC(=O)c1ccc(Oc2ccccc2)cc1
inactive: 1 nM 4.15% | 8.33 nM 13.5% | 100 nM 5.33% | 833.33 nM -3.29% | 10000 nM -6.18%

Oc1ccc2c3c1O[C@H]1c4[nH]c5ccccc5c4C[C@@]4(O)[C@@H](C2)N(CC2CC2)CC[C@]314 [naltrindole]
inactive: 1 nM 1.74% | 8.33 nM 3.59% | 100 nM 1.09% | 833.33 nM 0.82% | 10000 nM -3.58%

N#Cc1cccc(-c2nc(-c3cccnc3)no2)c1
inactive: 1 nM -1.62% | 8.33 nM 0.72% | 100 nM -0.15% | 833.33 nM -1.08% | 10000 nM 2.85%

[N-]=[N+]=N[C@]1(CO)O[C@@H](n2ccc(N)nc2=O)[C@H](O)[C@@H]1O
inactive: 1 nM -1.63% | 8.33 nM 0.795% | 100 nM 0.87% | 833.33 nM 1.03% | 10000 nM -0.005%
